# Test results from PubChem BioAssay (NCATS).
# Results filed as inconclusive are left out. Entries that show only a call come without a potency. Active and inactive are the calls of the source. Calls come from the whole dose curve; as a rule, active = well fitted inhibition curve with a large enough effect; inconclusive = small, poorly fitted or top-dose-only effect; inactive = no such curve, though single readings can be large or run the other way.
# Target: Retinaldehyde dehydrogenase 3 (Homo sapiens) (UniProt P47895)
# Assay: qHTS for Inhibitors of the Aldehyde Dehydrogenase Family (ALDH1A3) Primary screen (AID 2061315)
# Conditions: ALDH inhibition qHTS; series mostly up to 56 µM
row,SMILES,Potency
1,CN(C)c1ccc(C(=O)OCC#CCSc2nnc(-c3cccc4ccccc34)o2)cc1,inactive
2,COc1ccc(-c2ccc3ncnc(NCc4cccs4)c3c2)cc1OC,inactive
3,Cc1ccc(N[S+](=O)([O-])c2cc3c(cc2CCc2ccccc2)NC(=O)CO3)cc1C,inactive
4,Cc1ccc2nc3sc(C(=O)Nc4ccc(F)cc4)cc3cc2c1,inactive
5,O=C(CN1C(=O)N/C(=C\c2cccn2-c2cccc(C(=O)O)c2)C1=O)Nc1ccc(Cl)cc1,inactive
6,O=c1c(Nc2ccc(F)c(C(F)(F)F)c2)c(Nc2nnc(-c3ccncc3)s2)c1=O,inactive
7,O=C1CCCC2=C1C(c1ccn[nH]1)N=C(Nc1nc3ccccc3o1)N2 (stereo not given),inactive
8,O=C1CCc2cc([S+](=O)([O-])Nc3ccc(Cl)c(Cl)c3)c(NCCCO)cc2N1,inactive
9,Cn1ncc2ccc(-c3ccc4ncnc(NCc5cccs5)c4c3)cc21,inactive
10,COCCNc1ccc(NC(=O)c2cccs2)cn1,inactive
11,Cc1ccc(-c2ccc(=O)n(CC(=O)NCCCc3ccccc3)n2)cc1,inactive
12,CCOc1cc2c(cc1OCC)CN(C(=O)c1cc3sccc3n1Cc1ccccc1)CC2,inactive
13,CCCC1CCN(C(=O)COC(=O)c2ccc(S(C)(=O)=O)c([N+](=O)[O-])c2)CC1,inactive
14,Cn1c2cc([N+](=O)[O-])sc2c2cnn(Cc3ccccc3F)c(=O)c21,inactive
15,S=C(Nc1cc(Cl)ccn1)N1CCN(c2ccc(Cl)cc2Cl)CC1,inactive
16,CC(=O)NC(c1ccco1)c1cc(Cl)c2ccc(N(C)C)nc2c1O (stereo not given),inactive
17,O=C(O)c1cccc(-n2cccc2/C=C2/NC(=O)N(c3cccc(Cl)c3)C2=O)c1,inactive
18,CSC(Cc1ccc(Cl)cc1)C(=O)Nc1ccc(Cl)cc1C(=O)O (stereo not given),inactive
19,CCCC(C)NC(=O)Cn1nc(-c2ccc(C)cc2)ccc1=O (stereo not given),inactive
20,Fc1ccc(-c2ccc(CNc3nc(-c4ccccc4C(F)(F)F)nc4ccccc34)cc2)cc1,inactive

row,SMILES,Potency
1,Cc1ccc(CNc2ncnc3ccc(-c4ccc5c(c4)OCO5)cc23)s1,inactive
2,O=C1CCCC2=C1C1(CCSCC1)N=C(Nc1nc3ccccc3o1)N2,inactive
3,CN1CCN(c2cccc(Nc3nn4c(=O)c5ccc(C(F)(F)F)cc5nc4s3)c2)CC1,inactive
4,CCOC(=O)c1[nH]c2c(c1C)CCC(c1ccco1)C2 (stereo not given),inactive
5,CNc1oc(-c2cccc3ccccc23)nc1C(=O)Nc1cccc(C#N)c1,inactive
6,COc1cc(/C=C2/C(=O)Nc3ccccc32)cc(OC)c1O,inactive
7,O=C(Cc1nnc(-c2ccncc2)s1)Nc1ccc(F)c(C(F)(F)F)c1,inactive
8,O=C(Nc1ccc(-c2nc3ccccc3[nH]2)cc1)c1ccc(-c2ccccc2)cc1,inactive
9,NC(=O)c1cccc(-c2cc(O)cc(OC(=O)NC3CCCCC3)c2)c1,inactive
10,Cc1cc(C)nc(NC(=S)N2CCN(c3ccc4c(c3)OCO4)CC2)c1,inactive
11,O=C(Nc1ccc(-c2nc3ccccc3[nH]2)cc1)c1ccc2ncsc2c1,inactive
12,Cc1ccnc(NC(=S)N2CCN(c3ccccc3C(F)(F)F)CC2)c1,inactive
13,Cc1nc(CN(C)c2ncnc3cc(-c4ccc5c(c4)OCO5)ccc23)cs1,inactive
14,Cc1ccccc1NC(=O)CN1C(=O)N/C(=C\c2cn(-c3cccc(C(=O)O)c3)cn2)C1=O,inactive
15,COc1ccnc(NCc2ccc(O)c3ncccc23)c1,inactive
16,O=C1CCCC2=C1C(c1ccccc1I)N=C(Nc1nc3ccccc3o1)N2 (stereo not given),inactive
17,CC(=O)Nc1sc2c(c1-c1ccc(OC(F)(F)F)cc1)CCNC2,inactive
18,CCC/C=C/c1cc2c(C=O)c(O)c(CC=C(C)C)cc2o1,inactive
19,CCOc1ccc(CCNC(=O)CN(C)C)cc1OCC,inactive
20,COc1ccc(C2c3ccc(OCc4ccccc4)cc3Oc3ncn(CCN4CCOCC4)c(=N)c32)cc1OC (stereo not given),inactive
